In the library only some 0.4% were active in any assay of this set; here they are far more common.
EPAC1 antag – EPAC1 (human) antagonism; O95398; EPAC1 GEF assay, Rap1b-BODIPY-GDP exchange fluorescence; Potency, µM (series often up to 115 µM), most hits filed as inhibitors; 0.14% of 360,000 active; AID 720709; note: nearly all actives have a fitted effect of over 50% in size
ERG-DNA inh – inhibitors of human ERG Ets domain-DNA interaction | fluorescence polarization, His-ERG Ets domain / labelled DNA | Potency, µM (top dose mostly 76.9 µM), hits mostly inhibitors | 0.028% of 370,000 active | AID 624246 | P11308; active = well fitted inhibition curve with a large enough effect in the polarisation, with a control signal flat; inconclusive = small, poorly fitted or top-dose-only effect, or effect the other way, or a change in a side signal; inactive = no such curve, though single readings can be large or run the other way; the % refers to the polarisation;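 note: polarization taken with two DNA probes labelled with fluorescein and Texas red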
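His-tagged ERG Ets domain (1 uM in the protein solution; 300mM KCl, 50mM Tris-HCl, 1mM EDTA, 1mM DTT, pH 7.5) received compound, then a probe mix of 5 nM fluorescein-DNA and 100nM Texas-615-DNA. Fluorescence polarization was read for both dyes.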
RGS4 inh – blocks human RGS4-accelerated GTP hydrolysis; P49798; 0.039% of 390,000 active; Potency, µM (top dose mostly 114 µM), most hits filed as inhibitors; Transcreener GDP fluorescence polarization, RGS4-accelerated GTP hydrolysis; AID 504845; note: nearly all actives have a fitted effect of over 75% in size
Target sequence (P49798 whole entry, looked up): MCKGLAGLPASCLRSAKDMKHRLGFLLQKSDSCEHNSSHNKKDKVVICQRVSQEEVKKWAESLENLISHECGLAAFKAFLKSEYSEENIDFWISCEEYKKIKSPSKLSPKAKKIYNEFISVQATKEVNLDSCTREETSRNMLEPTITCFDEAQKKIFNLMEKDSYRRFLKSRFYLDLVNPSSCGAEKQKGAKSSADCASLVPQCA
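MLSMR compounds (23 nl, pin-transferred) preincubated 10 min at room temperature with a 500nM (2x) first reagent, then RGS4 at 900nM (2x) plus Transcreener GDP mix added; fluorescence polarization (620/688 nm) read before and after 90 min at 30 °C.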
EPAC1 ag – activates human EPAC1 exchange factor; O95398; EPAC1 agonist qHTS, biochemical assay; response scale: 100% = response to 6.5 mM cAMP; Potency, µM (highest dose often 154 µM), actives largely listed as activators; 0.073% of 360,000 active; note: nearly all actives have a fitted effect of over 60% in size
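EPAC1 100 nM, Rap1B–BODIPY-GDP 250 nM, unlabeled GDP 50 uM; compound titration; 5 min RT; kinetic read ex480/em540 at 5-min intervals ×30 min; data normalized to 6.5 mM cAMP agonist control.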
EPAC2 antag – antagonists of human EPAC2; Q8WZA2; EPAC2 GEF exchange of Rap1B-BODIPY-GDP, fluorescence; Potency, µM (titrated, usually from 114 µM), most hits filed as inhibitors; 0.18% of 360,000 active; AID 720708; note: nearly all actives have a fitted effect of over 45% in size
EPAC2 agonist – agonists of human EPAC2 (RAPGEF4). Q8WZA2. EPAC2 activation, biochemical qHTS; response scale: 100% = 6.5 mM cAMP response. Potency, µM (top dose mostly 154 µM), actives largely listed as activators. 0.079% of 360,000 active. AID 720711; note: nearly all actives have a fitted effect of over 50% in size
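Setup: EPAC2 100 nM, labeled Rap1B complex 250 nM, free GDP 50 uM. Compound titrations pinned in, brief spin, 5 min room temperature incubation. Kinetic fluorescence read over 30 min, normalized to 6.5 mM cAMP.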
Large screens that a line does not name were inactive. Unless noted, calls come from the whole dose curve; as a rule, active = well fitted curve in the direction sought with a large enough effect; inconclusive = small, poorly fitted or top-dose-only effect, or another doubt; inactive = no such curve, though single readings can be large; an effect the other way counts as inactive or inconclusive.

CCCCCCCCc1ccc(-c2ccc(C(=O)O)cc2)cc1	RGS4 inh 21.2µM (no result: EPAC1 antag, ERG-DNA inh, EPAC1 ag, EPAC2 antag, EPAC2 agonist)
Cc1cc(/C=C2\SC(=S)NC2=O)c(C)n1C	EPAC1 antag inconclusive (no result: ERG-DNA inh)
C/C(CC(=O)Nc1ccc2ccccc2c1)=N\NC(=O)c1cnccn1	EPAC1 ag 39.8µM
CCc1ccccc1NC(=O)CSc1nc2c(oc3ccccc32)c(=O)n1-c1ccccc1F	none (no result: EPAC1 antag, EPAC1 ag, EPAC2 antag, EPAC2 agonist)
COc1ccc(-c2nc3ccc(NC(C)=O)cc3c(=O)n2Cc2ccccc2)cc1COc1ccc(NC(C)=O)cc1	none (no result: EPAC1 antag, ERG-DNA inh, EPAC1 ag, EPAC2 antag, EPAC2 agonist)
Cc1ccc(NC(=O)COC(=O)Cn2c(C)csc2=O)c([N+](=O)[O-])c1	EPAC1 ag 100µM
Cc1cc(C)n(CCOc2ccc(Br)cc2)n1	EPAC2 antag 35.5µM
COC(=O)C1=C(C)NC(C)=C([N+](=O)[O-])C1c1ccccc1C(F)(F)F (stereo not given)	EPAC2 antag 50.1µM
O=C1NC(=S)S/C1=C\c1cc(Cl)cc(Cl)c1O	EPAC1 antag 39.8µM, RGS4 inh inconclusive, EPAC2 antag 56.2µM
CCCCCCCCCCCCCCCCCCc1ccc(C(=O)/C=C\C(=O)O)cc1	none (no result: EPAC1 antag, ERG-DNA inh, EPAC1 ag, EPAC2 antag, EPAC2 agonist)
O=c1c2oc3ccccc3c2n(Cc2ccccc2Cl)c(=O)n1Cc1ccc2c(c1)OCO2	none (no result: EPAC1 antag, EPAC1 ag, EPAC2 antag, EPAC2 agonist)
COc1cc(NC(=O)c2csc(N)n2)cc(C(=O)Nc2cccc(C(F)(F)F)c2)c1	none
O=C1NC(=S)SC1=Cc1ccccc1Cl	EPAC1 antag inconclusive, EPAC2 antag 35.5µM
COc1cc(NC(=O)c2ccnc(N)c2)cc(C(=O)Nc2cccc(C(F)(F)F)c2)c1	EPAC1 antag 70.8µM
O=C(NC1(O)C(=O)c2ccccc2C1=O)c1c(Cl)cccc1Cl	EPAC1 antag 50.1µM, ERG-DNA inh inconclusive, EPAC2 antag inconclusive
CCN(CC)CCC#CC(O)(c1ccccc1)c1ccccc1	none
O=C(Oc1ccc2c(c1)O/C(=C\c1ccncc1)C2=O)c1cccs1	none
CC(C)(C)C(=O)Nc1ccc2c(c1)C(=O)C(=O)c1ccccc1-2	none (no result: EPAC1 antag, ERG-DNA inh, EPAC1 ag, EPAC2 antag, EPAC2 agonist)
Cc1cc(/C=C2\SC(=S)NC2=O)cc(C)c1O	EPAC1 antag inconclusive, EPAC2 antag 15.8µM
O=C(c1ccccc1)c1cccc2ccccc12	EPAC2 antag 12.6µM
COc1nc(Oc2ccc(=O)[nH]n2)nc(N2CCOCC2)n1	none
CCOC(=O)c1cc(S(=O)(=O)Nc2ccc(OC)c(Cl)c2)[nH]n1	none (no result: EPAC1 antag, EPAC1 ag, EPAC2 antag, EPAC2 agonist)
COc1ccccc1C(=O)Oc1ccc2c(c1)O/C(=C\c1ccncc1)C2=O	EPAC1 ag 100µM
Cc1cc(O)c(C(c2cccc(Cl)c2)N2CCN(c3ccccc3)CC2)c(=O)n1Cc1ccco1 (stereo not given)	none (no result: EPAC1 antag, EPAC1 ag, EPAC2 antag, EPAC2 agonist)
COc1ccccc1C=C1SC(=S)NC1=O	EPAC1 antag inconclusive, RGS4 inh inconclusive (no result: ERG-DNA inh)
COc1ccccc1NC(=O)c1cc(S(=O)(=O)N(C)C2CCCCC2)ccc1F	none (no result: EPAC1 antag, EPAC1 ag, EPAC2 antag, EPAC2 agonist)
Cc1cc(/C=C2\SC(=S)NC2=O)c(C)n1-c1ccc(O)cc1	EPAC1 antag inconclusive, EPAC2 antag inconclusive
O=C1NC(=Nc2ccccc2Cl)S/C1=C\c1cccc([N+](=O)[O-])c1	none
CN(C)c1nc(Oc2ccc(=O)[nH]n2)nc(N2CCOCC2)n1	EPAC2 antag 25.1µM
C=CC(=O)c1ccc(CCCCCC)cc1	RGS4 inh 2.67µM (no result: EPAC1 antag, ERG-DNA inh, EPAC1 ag, EPAC2 antag, EPAC2 agonist)
Nc1ncnc2n[nH]c(Nc3ccc(F)cc3)c12	none (no result: EPAC1 antag, ERG-DNA inh, EPAC1 ag, EPAC2 antag, EPAC2 agonist)
O=C1NC(=S)S/C1=C\c1cccc([N+](=O)[O-])c1	EPAC1 antag inconclusive, EPAC2 antag 50.1µM
CC(=O)Oc1ccc2c(c1)O/C(=C\c1ccncc1)C2=O	EPAC1 ag 89.1µM, EPAC2 agonist inconclusive
COC(=O)c1ccccc1C(=O)c1cccc2ccccc12	EPAC2 antag 44.7µM
COc1ccc(NC(=O)c2cccc3ccccc23)cc1	none
CCN(CC)CC#CC(OC)(c1ccccc1)c1ccccc1	EPAC2 antag 39.8µM
CCOC(=O)c1cnc2nc(NCc3cccc(Br)c3)[nH]n2c1=O	none (no result: EPAC1 antag, EPAC1 ag, EPAC2 antag, EPAC2 agonist)
COc1cc(NC(=O)c2cnc(N)s2)cc(C(=O)Nc2cccc(C(F)(F)F)c2)c1	EPAC1 antag 39.8µM
